In PubChem BioAssay (NCI):
Compounds without any hit were thinned out: in the full panel of roughly 79,000, 15% have a hit. A number with no mark means an inactive call. The source made the active and inactive calls. No stated cut-off is given here; in the data, active means growth inhibition above about 70%; inactive means the rest.

How the values were obtained:
[1] = NCI Yeast Anticancer Drug Screen. Data for the rad50 strain (AID 155);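 further: 0% = growth of vehicle-only cultures of the same strain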; details: S. cerevisiae rad50 strain growth inhibition, stronger effect = higher value
Method in brief: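 DNA repair mutant yeast, compound exposure, growth read-out; inhibition is taken relative to vehicle.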

[2] = NCI Yeast Anticancer Drug Screen. Data for the mec2-1 strain (AID 157); details: S. cerevisiae mec2-1 strain, stronger effect = higher value
Method in brief: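 mec2-1 yeast strain, carrying an alteration in DNA damage repair or cell cycle control, was exposed to compounds; growth inhibition was measured relative to vehicle-treated controls.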

[3] = NCI Yeast Anticancer Drug Screen. Data for the sgs1 mgt1 strain (AID 161);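 further: 0% = growth of cultures given vehicle only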; details: S. cerevisiae sgs1 mgt1 strain, stronger effect = higher value
Method in brief: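 Yeast cells carrying a defined DNA-repair defect were exposed to test compounds. Growth inhibition was measured relative to vehicle-treated controls.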

[4] = NCI Yeast Anticancer Drug Screen. Data for the cln2 rad14 strain (AID 165);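 further: 0% = growth equal to vehicle treated cultures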; details: S. cerevisiae cln2 rad14 strain, stronger effect = higher value
Method in brief: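 Yeast carrying cln2 and rad14 alterations (cell cycle control and DNA damage repair) were exposed to compounds. Growth inhibition was measured against vehicle-treated controls.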

[5] = NCI Yeast Anticancer Drug Screen. Data for the bub3 strain (AID 167); details: S. cerevisiae bub3 mutant strain, stronger effect = higher value
Method in brief: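 In this screen, a yeast mutant lacking normal mitotic checkpoint function is challenged with compound. Relative growth versus vehicle gives the inhibition value.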

[6] = NCI Yeast Anticancer Drug Screen. Data for the mlh1 rad18 strain (AID 175); details: S. cerevisiae mlh1 rad18 strain growth inhibition, stronger effect = higher value
Method in brief: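 Growth inhibition of the yeast strain was measured after compound exposure and expressed relative to vehicle-treated controls. The strain carries defined defects in DNA damage repair.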

[7] = at 5.0 µM (retest, dose inferred, filed as 0.5)
[8] = at 50.0 µM (retest, dose inferred, filed as 5.0)

SMILES | growth inhibition [1, 7] | growth inhibition [1, 8] | growth inhibition ([1]; at 50.0 µM) | growth inhibition [2, 7] | growth inhibition [2, 8] | growth inhibition ([2]; at 50.0 µM) | growth inhibition [3, 7] | growth inhibition [3, 8] | growth inhibition ([3]; at 50.0 µM) | growth inhibition [4, 7] | growth inhibition [4, 8] | growth inhibition ([4]; at 50.0 µM) | growth inhibition [5, 7] | growth inhibition [5, 8] | growth inhibition ([5]; at 50.0 µM) | growth inhibition [6, 7] | growth inhibition [6, 8] | growth inhibition ([6]; at 50.0 µM)
O=[N+]([O-])c1ccc(-c2ccccc2Cl)c([N+](=O)[O-])c1 | 2% | 95% (active) | 95.8% (active) | -7% | 92% (active) | 95.7% (active) | 6% | 96% (active) | 91.2% (active) | -8% | 83% (active) | 80.1% (active) | -6% | 93% (active) | 95.8% (active) | 5% | 97% (active) | 93.7% (active)
N#Cc1ccc(C(F)(F)F)cc1[N+](=O)[O-] | 47% | 99% (active) | 99% (active) | 44% | 99% (active) | 99.2% (active) | 63% | 99% (active) | 99.4% (active) | 20% | 99% (active) | 98.8% (active) | 31% | 99% (active) | 99.2% (active) | 37% | 99% (active) | 99.2% (active)
CN(C)CCC(=O)[C@@]1(O)CC[C@H]2[C@@H]3CC=C4C[C@@H](O)CC[C@]4(C)[C@H]3CC[C@@]21C | 25% | 70% (active) | 44.1% | 11% | 63% | 75.4% (active) | 20% | 71% (active) | 58.1% | 8% | 34% | -18% | -1% | 59% | 49.1% | 16% | 68% | 65.5%
CC(O[Si](c1ccccc1)(c1ccccc1)C(C)(C)C)[C@H](NC(=O)OC(C)(C)C)C(=O)O[Si](c1ccccc1)(c1ccccc1)C(C)(C)C (some centres not stated) | 91% (active) | 99% (active) | 89.9% (active) | 88% (active) | 99% (active) | 92.9% (active) | 96% (active) | 100% (active) | 92.8% (active) | 93% (active) | 99% (active) | 91.2% (active) | 71% (active) | 84% (active) | 91.3% (active) | 93% (active) | 99% (active) | 89% (active)
CSC(=S)n1nc(-c2cccs2)c(N=Nc2ccccc2)c1C(F)(F)F | 5% | 97% (active) | 93% (active) | -1% | 98% (active) | 96.8% (active) | 8% | 97% (active) | 93% (active) | 6% | 97% (active) | 65.3% | 2% | 97% (active) | 78% (active) | 1% | 95% (active) | 94.4% (active)
Oc1ccc(O)c2c1CC=C(Cl)C2 | 10% | 48% | 52.4% | 12% | 57% | 52.9% | 13% | 55% | 33% | -1% | 86% (active) | 24.9% | 26% | 83% (active) | 56.5% | 17% | 75% (active) | 59.8%
S=C(Nc1ccccc1)[S][Sb]([S]C(=S)Nc1ccccc1)[c]1ccccc1 | -5% | 80% (active) | 41.4% | -6% | 98% (active) | 20% | -56% | 77% (active) | 43.1% | -8% | 34% | 12.1% | -11% | 25% | 3.15% | -2% | 94% (active) | 63.4%
CN(Cc1ccccc1)CC(O)c1ccc(/C=C/c2ccc(Cl)cc2)cc1 (configuration not stated) | 55% | 66% | 86.1% (active) | 38% | 66% | 65.5% | 87% (active) | 92% (active) | 95.9% (active) | 52% | 64% | 87.6% (active) | 68% | 82% (active) | 69.6% | 56% | 73% (active) | 86.2% (active)
CCCCC(Cc1ccccc1)(C(=O)O)c1ccccc1 (configuration not stated) | 11% | 98% (active) | 99% (active) | 18% | 98% (active) | 98.2% (active) | 16% | 99% (active) | 98.9% (active) | 31% | 99% (active) | 98% (active) | 3% | 97% (active) | 96% (active) | 14% | 99% (active) | 98.8% (active)
